# Measurements taken from PubChem BioAssay (NCI).
# The panel holds about 83,000 compounds, 20% with a hit somewhere; the sample as a whole holds those more often.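 48-hour exposure, single concentration, 96-well plates; percent growth endpoint where 0 means no net growth. Active: below 10.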 Values without a mark were called inactive. Calls of active or inactive are those of the source.
# Test system: HL-60(TB) leukemia
# Assay: NCI-60 one-dose screen, 48 h (100 = growth as untreated, 0 = no growth, -100 = all killed)
# Conditions: 10 µM unless noted
row,Structure (SMILES),growth
1,Cc1ccccc1[C@H]1C(C(=O)c2ccc(Cl)cc2)C2(N[C@@H]1c1ccccc1)C(=O)Nc1ccccc12 (some centres undefined),-18.1% (active)
2,CC(C)(C)OC(=O)N1C/C(=C\c2ccc(F)cc2)C(=O)/C(=C/c2ccc(F)cc2)C1,-6.78% (active)
3,COc1ccc(-c2cc(C(=O)N=Nc3c(O)[nH]c4ccccc34)c3ccccc3n2)cc1,56.2%
4,CCOc1ccc(-c2c(C#N)c(-c3ccc(Cl)cc3)nc3n[nH]c(-c4ccc(Cl)cc4)c23)cc1OC,4.06% (active)
5,C=C1CCC2C3(C)COC(c4cccc(F)c4)OC3CCC2(C)C1C/C=C1/C(=O)OCC1O (centres undefined),4.43% (active)
6,Cc1oc(-c2ccccc2)nc1CN[C@@H]1C[C@@H]2C[C@H]([C@H]1C)C2(C)C,-23.7% (active)
7,Cc1ccc(S(=O)(=O)N(CCn2ccnc2[N+](=O)[O-])CCn2ccnc2[N+](=O)[O-])cc1,94.6%
8,COc1ccc2[nH]cc(-c3nnc(N)nc3-c3c[nH]c4ncc(Br)cc34)c2c1,103%
9,Cc1nc2sccn2c1-c1nnc(SCc2ccccc2)o1,89.9%
10,COc1cccc(-c2ccc(/C=N/NC(=O)c3[nH]c4ccc(Br)cc4c3-c3ccccc3)o2)c1,-38.4% (active)
11,O=C1/C(=C/C=C/c2ccco2)SC(=S)N1CC(=S)C1C=CS(=O)(=O)C1 (centres undefined),59.4%
12,COc1ccc(C(=O)NC(=S)N2CCN(c3ncnc4c3cnn4-c3ccccc3)CC2)cc1,80.5%
13,COc1cc2oc(-c3cccc(C(=O)Nc4ccc(Cl)cc4)c3)cc(=O)c2c(OCCNC(=O)CNC(=O)OC(C)(C)C)c1OC,55.5%
14,NS(=O)(=O)c1ccc(NNC(=O)CCC(=O)c2ccccc2)cc1,75.3%
15,O=C(/C=C/Nc1ccc(Cl)cc1)c1ccc2c(c1)Nc1ccccc1S2,92.7%
16,COc1cc2cc(C(=O)N3C[C@@H](CCl)c4c3cc(OC(=O)N(CCC(=O)N3CCN(C)CC3)C3CCCCC3)c3ccccc43)[nH]c2c(OC)c1OC,-55.9% (active)
17,COc1ccc2ncc(C#Cc3cncc(C(=O)Nc4ccc(CN5CCN(C)CC5)c(C(F)(F)F)c4)c3)n2n1,-60.2% (active)
18,COc1ccccc1NC(=O)c1ccc(NC(=O)CCl)s1,-53.8% (active)
19,CN1CCc2c(sc3ncnc(N/N=C/c4cccc(Cl)c4Cl)c23)C1,-50.9% (active)
20,CCCCCCCCc1ccc(C(=O)Nc2ccc(C)cc2C(=O)O)cc1,92.2%
21,C=C1CC[C@@H]2[C@]3(C)COC(c4cn[nH]c4-c4cccc(Br)c4)O[C@@H]3CC[C@@]2(C)[C@@H]1C/C=C1/C(=O)OCC1O (some centres undefined),-16.3% (active)
22,CC(=O)c1cc(C(=O)c2ccc3c(c2)NC(=O)CO3)n2ccc3ccccc3c12,94.7%
23,CCOC(=O)C1=C(N)N(c2ccccc2)C2=C(C(=O)CC(C)(C)C2)C1c1ccccc1OC (centres undefined),99.2%
24,O=C1Nc2cc(Cl)ccc2/C1=C/c1cccc(OCc2ccccc2)c1,-25.3% (active)
